Reference: PubChem BioAssay AID2289 (National Center for Advancing Translational Sciences (NCATS), 2010)
The campaign covered roughly 340,000 compounds. About 3,300 (0.97%) were called active. Inconclusive results (about 9%) are left out. The call rests on the fitted dose curve; in most records, active means well fitted inhibition curve with a large enough effect; inconclusive means small, poorly fitted or top-dose-only effect, or effect the other way; inactive means flat fitted curve, though single readings scatter. Some of the results follow.

Test: qHTS Assay for Modulators of miRNAs and/or Inhibitors of miR-21; further: nearly all actives have a fitted effect of over 55% in size
Details: HeLa miR-21-FLuc reporter, luciferase luminescence, 48 h; actives lower the signal
How it was run: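 HeLa miR-21-FLuc reporter line, endogenous miR-21; 2000 cells/well in DMEM/10% FBS; compound titration up to ~40uM final, 48 h, 37 degree Celsius; luciferase detection reagent, 15 min lysis, CCD luminescence.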
Potency means the concentration at half of the fitted maximal effect.

Potency, active:
O=C(NNC(=S)Nc1ccccc1Cl)c1ccccc1Br 0.927 µM
Cc1cccc(NC(=S)NNC(=O)c2csc(C(C)C)c2)c1 3.69 µM
CCOc1cc(/C=N/O)ccc1OCc1ccccc1F 16.5 µM
O=C(/C=C\Nc1ccc2c(c1)OCO2)c1ccc2c(c1)OCO2 5.85 µM
Cc1ccc(NC(=O)NC(=O)N(C2CCCCC2)S(=O)(=O)c2ccccc2)cc1 16.5 µM
O=C(NCc1ccco1)c1cc(-c2ccccc2)on1 7.36 µM
O=C(NCc1cccnc1)c1cc(-c2ccccc2)on1 18.5 µM
CCOc1ccc(/C=N/NC(=O)c2ccoc2C)cc1OC 7.36 µM
O=C(Nc1ccc2c(c1)OCCO2)C1CC1c1ccccc1 (centres undefined) 7.36 µM
Cc1ccc(Cn2nnc3c(=O)[nH]c(C4CCCN(S(=O)(=O)c5ccccc5)C4)nc32)cc1 (centres undefined) 18.5 µM
O=C(Nc1ccc2oc(-c3ccc4ccccc4c3)nc2c1)c1cccs1 1.04 µM
CCCCCNc1nc(-c2ccccc2)cs1 1.65 µM
O=C(NC1=NCCS1)c1ccc(C(F)(F)F)cc1 6.56 µM
Fc1ccc(/C=N/Nc2ccccn2)cc1 8.26 µM
CCc1cccc2c(C(=O)COC(=O)c3ccccc3)c[nH]c12 16.5 µM
Cc1nc2c(-c3ccc(F)cc3)cnn2c(N)c1-c1ccc(F)cc1 0.414 µM
CCOC(=O)CSc1nc2cc3c(cc2cc1C#N)OCO3 1.04 µM
Cc1ccccc1Nc1nnc(SCC(=O)NC(=O)Nc2ccc3c(c2)OCCO3)s1 10.4 µM
Cc1cccc(NC(=S)NNC(=O)c2ccccc2Br)c1 2.07 µM
CCCC(=O)Nc1ccc2c(c1)Cc1ccccc1-2 1.85 µM
COc1ccccc1OCCCn1c(=O)sc2ccccc21 9.27 µM
Cc1ccc2oc(=O)c(/C=C(\O)c3cccs3)nc2c1 4.65 µM
c1cnc2c(SCc3ccc(-c4nnco4)cc3)cccc2c1 13.1 µM
CCOC(=O)c1cccnc1SCc1cc(=O)n2ccccc2n1 13.1 µM
O=C(OC1CCCCC1)c1cc2ccccc2oc1=O 16.5 µM
NC(=O)c1ccsc1NC(=O)c1coc2ccccc2c1=O 1.17 µM
Cc1ccc(-c2nnc(-c3cccnc3)o2)cc1 4.65 µM
Clc1ccc(Cc2nnc(-c3cccs3)o2)cc1 18.5 µM
O=C(CSc1nc(-c2ccc(F)cc2)cs1)N1CCOCC1 6.56 µM
COc1ccc(/C(N)=N/OC(=O)C2CCCCC2)cc1OC 2.93 µM
CCN(CC)C(=O)CCCOc1ccc(Cl)cc1Cl 14.7 µM
COc1ccc(/C(N)=N/OC(=O)C2CCCCC2)cc1 4.65 µM
O=C(/C=C\Nc1ccc2c(c1)OCO2)c1ccc(Cl)s1 0.464 µM
O=C(NC(=S)Nc1ccccn1)c1ccco1 3.69 µM
O=C1C=C(N2CCCCCC2)C(=O)N1c1ccc(Cl)cc1 5.21 µM
Cc1ccccc1OCCNC(=O)c1ccc2ccccc2n1 5.21 µM
Cc1ccc(Nc2nc(N)nc(CSC(=S)N3CCOCC3)n2)c(C)c1 10.4 µM
CCOC(=O)C1(Cc2ccccc2)CCCN(C(=O)c2cnn(CC)c2)C1 (centres undefined) 9.27 µM
CCC(C)(C)C1CCc2[nH]nc(C(=O)N/N=C(\C)c3ccco3)c2C1 (centres undefined) 2.61 µM
Cc1ccc(NC(=O)CC(=O)c2ccccc2)cc1C 11.7 µM
O=[N+]([O-])c1cc(/C=N\O)ccc1Oc1ccc(F)cc1 16.5 µM
COc1ccc(Nc2oc(-c3ccccc3)nc2C#N)cc1 1.85 µM
Cc1ccc(C(=O)C(C)OC(=O)c2ccccc2[N+](=O)[O-])cc1 (centres undefined) 4.65 µM
Cc1cccc2nc(CSc3ccc(Cl)cc3)cn12 4.14 µM
CSc1c(C#N)c(N)c(C#N)c2c1COC(C)(C)C2 18.5 µM
Cc1snc(SCC(=O)c2ccc(F)cc2)c1C#N 4.65 µM
NC(=O)c1sc2nc(-c3cccs3)ccc2c1N 13.1 µM
CC1CCC(NC(=O)CNC(=O)c2cccs2)CC1 (centres undefined) 3.29 µM
CCCCn1cnc2c(oc3ccccc32)c1=O 13.1 µM
Cc1c(-c2ccccc2)[nH]n2c(=O)c3c(nc12)CCCC3 2.93 µM
Cc1cc(C(=O)O/N=C(\N)c2ccncc2)ccc1[N+](=O)[O-] 2.33 µM
O=S(=O)(Cc1cc(-c2ccccc2)no1)c1ccccc1 14.7 µM
C/C(=N/NC(=O)c1ccccc1)C(=O)O 2.93 µM
Cc1cccnc1Nc1nc(-c2ccc(O)cc2)cs1 3.29 µM
CC(=O)Nc1ccccc1C(=O)C(=O)Nc1ccc(C)c(F)c1 2.33 µM
CC1SCC(NC(=O)c2ccc(Cl)cc2)CS1 (centres undefined) 16.5 µM
COc1cccc2cc(-c3ccccc3)c(=O)oc12 1.65 µM
Cc1ccccc1-c1nnc(CN2CCC(C)CC2)o1 14.7 µM
CC(C)(C)NC(=O)NC(=O)COc1ccc(Br)cc1Br 0.585 µM
Cc1nnc(NC(=O)c2cc3ccccc3o2)s1 8.26 µM
O=C(CC1NCCc2ccccc21)Nc1cccc(Cl)c1 (centres undefined) 16.5 µM
Nc1ccc2c(c1)sc1ccccc12 6.56 µM
Cc1cc(C)cc(NC(=O)c2oc3ccc4c(c3c2C)C(=O)CC(C)(C)O4)c1 0.826 µM
Cc1cccc(-c2noc(-c3cc(C(C)C)[nH]n3)n2)c1 0.464 µM
CCOc1cc(-c2nc3ccccc3s2)ccc1O 9.27 µM
O=C(COc1ccccc1Cl)NC(=O)NC1CCCC1 8.26 µM
O=C1CCCC(O)=C1N=Nc1ccc2c(c1)OCO2 14.7 µM
Cc1ccc(-c2nc3cnccn3c2Nc2ccccc2)o1 16.5 µM
O=C(COc1ccc(Cl)cc1Cl)NCc1ccco1 16.5 µM
O=C(OCc1ccccc1F)c1ccc2c(c1)OCCO2 18.5 µM
CN1CCN(C(=O)c2cccc(COc3cc(Cl)ccc3Cl)c2)CC1 16.5 µM
Brc1ccc2oc3c(N4CCOCC4)ncnc3c2c1 4.65 µM
Nc1nc(-c2ccc(Cl)cc2)nnc1-c1ccc(Br)cc1 2.07 µM
O=C(NC(=S)Nc1ccccc1C(=O)O)c1ccc(-c2ccc(Br)cc2)o1 11.7 µM
Cc1cccc(NC(=O)/C(C#N)=C/c2ccco2)c1 4.14 µM
COCC(C)N=C1NN=C(c2c[nH]c3ccccc23)CS1 (centres undefined) 6.56 µM
Nc1nc(N2CCN(C(=O)c3ccco3)CC2)nc2ccccc12 14.7 µM
Oc1cccc(Nc2nc(O)c(/C=C3\C=Nc4ccccc43)s2)c1 8.26 µM
Cc1cc(C(=O)CSc2ccccc2)cc(C)c1O 9.27 µM
COc1ccc2c(c1)O[C@H](c1ccc3c(c1)OCO3)[C@@H](O)C2=O 11.7 µM
CC1CCCN(c2ccc(C(=O)NCc3cccs3)cn2)C1 (centres undefined) 6.56 µM
Cc1cc(C(=O)N/N=C/c2c(C)nn(-c3ccccc3)c2C)c(C)o1 8.26 µM
O=C(Nc1ccc(CN2CCCCC2)cc1)Nc1ccccc1Cl 16.5 µM
O=C(Nc1ccc(Br)cn1)c1cccc(-c2cc3ccccc3oc2=O)c1 3.69 µM
O=C(O)c1cc(N/N=C/C=C/c2ccccc2)ccc1Cl 0.826 µM
c1ccc(CSc2nnc(-c3ccco3)o2)cc1 13.1 µM
Clc1ccccc1SCc1nc2ccccc2[nH]1 7.36 µM
CCOC(=O)/C=C(\C)N1N=C(c2ccccc2)CC1c1ccccc1 (centres undefined) 2.33 µM
COc1ccc2ccccc2c1/C=N/Nc1cccc(C(=O)O)c1 6.56 µM
Cc1cc(C(=O)Nc2ccc3ccccc3c2)oc1C 0.293 µM
Cc1cc(C)n2cc(COc3ccc4ccccc4c3)nc2n1 1.17 µM
COc1ccc(-c2cc3ccc(OCC(C)=O)cc3oc2=O)cc1OC 3.69 µM
CC(=O)N1c2ccccc2Oc2cc3ccccc3cc21 9.27 µM
CCOc1ccc(NC(=O)c2ccccc2SC)cc1 7.36 µM
CCc1ccc(C2=NN(C(C)=O)C(c3ccco3)C2)cc1 (centres undefined) 2.33 µM
Cc1ccc(NC(=O)CC2CCCC2)c(Br)c1 14.7 µM
CCOC(=O)c1c(C)[nH]c(N=Nc2cccc(OC)c2)c1C 0.927 µM
Clc1ccccc1CSc1ncn(-c2ccccc2)n1 5.85 µM
Cc1ccccc1Cn1nnc(-c2ccc3c(c2)OCO3)n1 16.5 µM
CNC(=O)c1ccc(-c2nc(-c3ccccc3)cs2)cc1 3.29 µM
Cc1ccc2cc(CCNC(=O)c3ccco3)c(=O)[nH]c2c1C 0.826 µM
Cc1cccc2nc(COc3ccc(Cl)c4cccnc34)cn12 16.5 µM
O=[N+]([O-])c1cc(/C=N/O)ccc1Oc1ccccc1Cl 16.5 µM
O=C(N/N=C/C(Cl)=C\c1ccccc1)c1ccco1 3.69 µM
